# ELG1 repair inh: ELG1-dependent DNA repair inhibition | AID 504467 | HEK293T ELG1-luciferase reporter, luminescence, 16 h; DNA damage induced by 5-fluorouridine | 330,000 compounds, 2.3% hits | Potency, µM (titrated, usually from 46.1 µM), for the others: at the top dose activity change, negative = inhibition, most hits filed as inhibitors; also: % is scaled to controls: 0 for no effect and ±100 for the full control effect; nearly all actives have a fitted effect of over 55% in size
#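 Luminescence from the luciferase reporter, measured 30 min after ONE-Glo reagent at room temperature, was the read-out. Beforehand, 2,000 cells per well were exposed for 16 hr at 37 °C to 5-fluorouridine together with compound or vehicle.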
# SMN2 splice up: increases expression of the SMN2 splice variant. 210,000 compounds, 2.8% hits. AID 1458. Potency, µM (titrated, usually from 46.1 µM), without a hit: top-dose activity change, positive = activation, most hits filed as activators. HEK293 SMN2-luciferase splicing reporter, luminescence, 30-36 h; also: % of control where 0% means no effect; nearly all actives have a fitted effect of over 55% in size
#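 qHTS luciferase splicing reporter: luminescence rises when SMN2 exon 7 is included in transfected HEK293 cells. Compound exposure lasted 30-36 h at 37C, with 4.5 mM final sodium butyrate as control, followed by a ONE-Glo read.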
# Rab9 prom act: activators of Rab9 promoter; Huh7 Rab9 promoter-luciferase reporter, luminescence, 24 h; Potency, µM (titrated, usually from 9.22 µM), inactives show top-dose activation, negative = inhibition, most hits filed as activators; 320,000 compounds, 2.8% hits; AID 485297; also: % of control where 0% means no effect; nearly all actives have a fitted effect of over 60% in size
#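 Huh7 cells stably carrying Rab9 promoter–luciferase reporter, plated 1500 cells/well, compound added after 2 h and incubated 24 h at 37 °C; luciferase luminescence then read after 10 min with detection reagent.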
# ELG1 genotox: genotoxicity induction in ELG1-luciferase HEK293T cells; HEK293T ELG1-luciferase reporter, luminescence, 16 h; Potency, µM (highest dose often 46 µM), for inactives: at the top dose activity change, positive = activation, actives largely listed as activators; 330,000 compounds, 1.3% hits; also: % of control where 0% means no effect; nearly all actives have a fitted effect of over 60% in size
#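 16 hr compound incubation (37 °C, 5% CO2) of HEK293T cells carrying luciferase-tagged ELG1; luciferase then measured by ONE-Glo luminescence after 30 min at RT.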
# NPC1 prom act: activates the NPC1 promoter. 320,000 compounds, 2.4% hits. Huh7 NPC1 promoter luciferase reporter, 24 h. Potency, µM (series often up to 9.22 µM), for inactives: top-dose activation, hits mostly activators; also: % of control where 0% means no effect; nearly all actives have a fitted effect of over 60% in size
#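 Huh7 cells stably carrying NPC1 promoter–luciferase, plated in Opti-MEM with 10% FBS for 2 h, were exposed to compound in DMSO for 24 h at 37 °C; luciferase reagent was added for 10 min and luminescence read.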
# FLuc counter: inhibits or activates purified firefly luciferase, miR-21 counter-screen | 360,000 compounds, 6.9% hits | purified FLuc, Km substrates, luminescence inhibition | Potency, µM (titrated, usually from 57.5 µM), for inactives: at the top dose activity change, negative = inhibition, actives largely listed as inhibitors | P08659;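 also: plate controls were vehicle for no effect and reference inhibitor for full effect; nearly all actives have a fitted effect of over 55% in size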
# Target sequence (P08659 whole entry, looked up): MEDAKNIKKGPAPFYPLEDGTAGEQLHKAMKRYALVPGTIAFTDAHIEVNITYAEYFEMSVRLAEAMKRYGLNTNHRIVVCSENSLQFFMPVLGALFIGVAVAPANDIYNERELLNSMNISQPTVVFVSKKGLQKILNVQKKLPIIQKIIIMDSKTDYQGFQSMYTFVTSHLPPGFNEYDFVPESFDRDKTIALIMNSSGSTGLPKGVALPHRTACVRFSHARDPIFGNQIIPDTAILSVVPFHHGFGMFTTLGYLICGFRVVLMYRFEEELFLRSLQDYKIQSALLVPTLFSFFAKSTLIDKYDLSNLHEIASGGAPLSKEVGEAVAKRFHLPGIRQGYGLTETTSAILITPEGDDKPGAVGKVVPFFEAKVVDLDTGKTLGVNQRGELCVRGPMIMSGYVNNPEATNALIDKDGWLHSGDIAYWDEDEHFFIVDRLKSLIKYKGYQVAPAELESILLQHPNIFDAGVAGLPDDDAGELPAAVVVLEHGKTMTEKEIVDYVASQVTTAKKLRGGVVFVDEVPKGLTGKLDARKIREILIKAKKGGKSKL
#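 Purified P. pyralis luciferase (10nM final) with 10uM D-luciferin and 10uM ATP (Km levels) in 50mM Tris acetate pH 7.5, 10mM Mg acetate, 0.01% Tween-20, 0.05% BSA; qHTS 6-point titration, ~60 µM downward; luminescence read.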
# An asterisk follows results filed as active; ? = inconclusive; nt = no result given; [ ] = another dose, or the depositor's remark. This is a sample that favours compounds with a hit; in the whole collection about 9.3% have one here. Calls follow the shape of the dose curve; as a rule, active = well fitted curve in the direction sought with a large enough effect; inconclusive = small, poorly fitted or top-dose-only effect, or another doubt; inactive = no such curve, though single readings can be large; an effect the other way counts as inactive or inconclusive. Potency is read from the fitted curve at half-maximal effect.
SMILES,ELG1 repair inh,SMN2 splice up,Rab9 prom act,ELG1 genotox,NPC1 prom act,FLuc counter
NC(=O)c1ccccc1NC(=O)Nc1ccccc1Cl,26%,-6%,-2%,2%,-2%,?
C=CCOc1ccc(/C=C2\C(=N)N3N=C(S(=O)(=O)CC)SC3=NC2=O)cc1OC,6%,-2%,0%,11%,-1%,9.5µM*
Cc1cccc(Cn2c(SCc3ccc(C(=O)NCc4cccs4)cc3)nc3ccncc32)c1,nt,7%,nt,nt,nt,-7%
COc1cc(/C=C/C(=O)N2CCN(Cc3ccccc3)CC2)cc(OC)c1OC,-25%,nt,-5%,0%,-5%,-3%
O=C(Nc1cc(C(F)(F)F)ccc1N1CCOCC1)c1ccc(Br)o1,nt,-21%,nt,nt,nt,5%
CC1CCCCC12NC(=O)N(CC(=O)NC(=O)Nc1ccc3c(c1)OCCO3)C2=O (configuration not stated),?,13µM*,3.5µM*,?,2.8µM*,11µM*
CCn1cc(C(=O)N[C@@H](CCSC)C(=O)NCCCn2ccnc2)c(=O)c2cc3c(cc21)OCO3,10%,nt,1%,3%,-1%,3%
CCSc1nnc(-c2ccccc2SC)o1,?,6%,2%,-6%,-1%,?
O=C(O)CNc1ccc(C(=O)O)cc1,nt,-8%[9.22 µM],nt,nt,nt,nt
COc1cc(C(=O)N/N=C(\C)c2ccc(NC(=O)Cc3ccccc3)cc2)ccc1O,?,nt,22%,?,23%,?
CCc1nc2oc3cc(OC)ccc3c(=O)c2c(=O)n1-c1ccccc1,?,25µM*,?,?,?,-10%
COc1cccc(Nc2ccccc2C(=O)O)c1,?,?,13%,13%,1%,27µM*
Cc1ccc(NC(=O)c2sc3nc(N4CCOCC4)c4c(c3c2N)CC(C)(C)OC4)cc1,?,nt,-8%,7%[9.26 µM],-15%,1%
COC(=O)c1ccc2nc(-c3ccc4c(c3)OCO4)cn2c1,?,nt,0.1µM*,?,0.22µM*,0.3µM*
O=C(Nc1ccc2cccnc2c1)c1ccc(Br)cc1,?,nt,7%,10%,16%,19µM*
CC1CCN(CCc2nc3cc(NC(=O)COc4ccc([N+](=O)[O-])cc4)ccc3n2C)CC1,-16%,nt,1%,-9%,-2%,-3%
Cc1ccc2nc(Cc3ccc(N)cc3)oc2c1,?,?,3.2µM*,12µM*,3.5µM*,13µM*
CCN(CC)S(=O)(=O)c1ccc(N2CCOCC2)c(NC(=O)Cc2ccc(Cl)cc2)c1,?,nt,4%,-6%,1%,-15%
CCn1c(CSc2nc3ccccc3s2)nc2ccccc21,-11%,-34%,1%,3%,1%,24µM*
CC1=C(C(=O)OCC2CCCO2)C(c2ccccc2)C2=C(CC(C)(C)CC2=O)N1 (configuration not stated),-10%,-26%,-10%,?,-7%,5%
O=C(CC1CCCC1)Nc1nc2ccccc2[nH]1,?,13µM*,2.8µM*,16µM*,3.5µM*,9.5µM*
CCOC(=O)c1c(C)[nH]c(C(=O)OCCOc2ccccc2C)c1C,?,3.5µM*,4µM*,?,4µM*,3.4µM*
Cc1ccc2c(c1)c1cccc3c1n2CCN3CCC(N)=O,?,20µM*,3.2µM*,5µM*,3.2µM*,6µM*
CN(NS(=O)(=O)c1ccccc1)c1nc2ccccc2nc1C(F)(F)F,-6%,-14%,-2%,-6%,-2%,0%
COc1cc(/C=C(\C#N)C(=O)N2CCCCC2)ccc1O,?,nt,-3%,4%,2%,-7%
O=C(NCC1CCCO1)c1ccccc1-c1nc(-c2ccc(F)cc2)no1 (configuration not stated),?,-42%,-1%,-5%,1%,?
Cc1nc2ccc(S(=O)(=O)Nc3cc(-c4nc5cccnc5s4)ccc3C)cc2s1,?,16µM*,2%,?,-5%,19µM*
COc1ccc(-c2csc3ncnc(N4CCN(c5ccccc5OC)CC4)c23)cc1,13µM*,nt,2%,-18%,-3%,2%
